The results in this text go back to PubChem BioAssay.

Activity calls are given as the source filed them.

One experiment deals with Albumin (Bos taurus) (UniProt P02769). Put plainly: compounds binding labelled BSA control protein – biochemical, small-molecule microarray, Alexa647 label, 635/667 nm fluorescence, artefact control for SMM control protein annotation, profiling panel (AID 1118).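 Also: score merges 667 nm emission intensity and signal-to-noise per printed compound spot.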 The settings on record: BSA-A647 binding, fluorescence 635 nm, higher = more signal.
Chain of Albumin (Bos taurus) (P02769 whole entry, looked up): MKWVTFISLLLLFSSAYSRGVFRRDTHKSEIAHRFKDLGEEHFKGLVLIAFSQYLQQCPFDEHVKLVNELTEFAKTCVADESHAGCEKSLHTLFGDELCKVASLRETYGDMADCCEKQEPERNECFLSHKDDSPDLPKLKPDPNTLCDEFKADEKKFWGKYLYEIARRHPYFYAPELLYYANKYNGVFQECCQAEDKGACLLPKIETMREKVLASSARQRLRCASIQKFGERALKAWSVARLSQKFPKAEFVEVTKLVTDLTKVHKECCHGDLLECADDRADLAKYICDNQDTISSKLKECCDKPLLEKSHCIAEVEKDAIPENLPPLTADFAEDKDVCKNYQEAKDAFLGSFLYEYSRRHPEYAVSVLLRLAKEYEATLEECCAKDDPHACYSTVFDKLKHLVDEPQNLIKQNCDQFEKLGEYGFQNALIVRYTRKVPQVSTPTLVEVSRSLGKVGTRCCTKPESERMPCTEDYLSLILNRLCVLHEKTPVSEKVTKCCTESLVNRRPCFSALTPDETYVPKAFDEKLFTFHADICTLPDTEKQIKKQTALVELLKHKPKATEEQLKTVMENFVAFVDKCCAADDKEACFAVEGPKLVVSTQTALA
The nature of experiment [1]: probe aXIP binding to arrayed compounds – biochemical, NeuroSMM set, 635/667 nm fluorescence, primary screen (AID 1119).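 Also: probe is the protein aXip251-270 applied at 1 µg/mL to compound-printed slides; binding of probe to printed compounds measured as 667 nm fluorescence plus signal to noise.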 Particulars: small-molecule microarray, higher = more signal, called active from +8 up or from −8 down.
A short description of experiment [2]: probe aNOTCH3 binding on compound microarray – biochemical, small-molecule microarray, 635/667 nm fluorescence, primary screen (AID 1120).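 Also: probe is a biotin-tagged antibody raised against NOTCH3 rather than NOTCH3 protein; score merges spot fluorescence near 667 nm with spot signal to noise.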 The settings on record: higher = more signal.
The nature of experiment [3]: probe aNOTCH2 binding on compound microarray – biochemical, small-molecule microarray, 635/667 nm fluorescence, primary screen (AID 1121).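 Also: score merges feature fluorescence read at 667 nm with its signal to noise.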 The settings on record: higher = more signal.
The target of experiment [4] is Carbonic anhydrase 2 (Homo sapiens) (UniProt P00918). Kind of experiment: compounds binding carbonic anhydrase 2 – biochemical, small-molecule microarray, Alexa647-labelled CAII, profiling panel (AID 1122). Particulars: CAII-A647 binding fluorescence, higher = more signal.
The nature of experiment [5]: COS7 lysate on small-molecule microarray, probe aHis, 635 nm (AID 1123).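 Also: z-score combines 667nm fluorescence intensity with signal-to-noise per printed compound spot.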 The settings on record: COS7 cell lysate, fluorescence, higher = more signal.
Experiment [6] in a line: probe aLAP1 signal on lysate-treated microarray – cell lysate, small-molecule microarray, COS7 lysate, primary screen (AID 1124).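 Also: lysate comes from COS7 cells expressing LAP1 and is applied at 0.3 µg/mL; score merges spot fluorescence near 667 nm with signal-to-noise over triplicate slides.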 The settings on record: probe aLAP1, fluorescence, higher = more signal.
The next experiment has as its system Sam68 (KHDRBS1). Put plainly: compounds binding KHDRBS1 protein – biochemical, small-molecule microarray, 635 nm fluorescence, primary screen (AID 1125).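 Also: score merges 667 nm channel intensity with signal to noise over triplicate slides.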 The settings on record: higher = more signal.
For experiment [7], the system named is Chordin-like protein 2 (CHRDL2). Put plainly: compounds binding chordin-like 2 – biochemical, small-molecule microarray, 635 nm fluorescence, primary screen (AID 1126).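 Also: printed compound slides probed with Chrdl2 protein at 4 µg/mL for 1 h at 4 C; score merges 667 nm emission intensity with signal to noise over three replicate slides.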 Particulars: fluorescence 635 nm, higher = more signal.
Experiment [8] deals with Concanavalin-A (Canavalia ensiformis) (UniProt P02866). Put plainly: compounds binding concanavalin A lectin – biochemical, small-molecule microarray, Alexa647 label, 635 nm, artefact control for SMM control protein annotation, primary screen (AID 1127).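 Also: z combines 667 nm emission intensity with signal-to-noise across three replicate slides.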 Particulars: ConA-A647 binding fluorescence, higher = more signal.
Chain of Concanavalin-A (Canavalia ensiformis) (P02866 whole entry, looked up): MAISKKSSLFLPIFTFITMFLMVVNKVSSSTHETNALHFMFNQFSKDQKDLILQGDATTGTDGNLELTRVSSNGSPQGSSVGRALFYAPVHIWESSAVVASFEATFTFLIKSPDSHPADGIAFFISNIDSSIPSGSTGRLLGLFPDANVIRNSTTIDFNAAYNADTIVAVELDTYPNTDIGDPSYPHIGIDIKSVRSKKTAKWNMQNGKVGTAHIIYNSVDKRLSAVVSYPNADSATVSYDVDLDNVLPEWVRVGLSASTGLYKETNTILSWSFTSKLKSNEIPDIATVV

For the compound `CC(C)c1ccc(NN2C(C(O)c3ccco3)C=CC3C(=O)N(c4ccccc4)C(=O)C32)cc1` (stereo not given), the composite z-score is 0.488 with Albumin (Bos taurus); 0.133 in experiment [2]; 0.124 in experiment [3]; 0.762 in [4]; 2.18 in experiment [5]; 0.219 in [6]. In addition, the composite z-score in the experiment with Sam68 (KHDRBS1) is 1.14; in [7], -0.394; in experiment [8], 1.17. For the same compound, in [1], the composite Z-score is 0.204 (inactive).

Turning to `O=C1O[C@@H](c2ccccc2)[C@@H](c2ccccc2)N2[C@@H](c3ccc(O)cc3)[C@]3(C(=O)Nc4ccc(C#CC5=CCCCC5)cc43)[C@@H](C(=O)N3CCN(c4ncccn4)CC3)[C@H]12`, the composite z-score with Albumin (Bos taurus) was 0.475; in [2] it was -0.0328; in experiment [3], -0.111; in experiment [4], 0.573; in experiment [5], 1.72; in experiment [6], 0.299. The composite z-score with Sam68 (KHDRBS1) is 1.29; in experiment [7] it was 0.363; in [8], 1.11. Moreover, in [1], the composite Z-score is 0.131 (inactive).

As for `CCCCN1CC=CC23O[C@@H]4/C=C\CCC(C)OC(=O)C4[C@H]2C(=O)N(CCCCCCO)[C@@H]3C1=O` (stereo not given in full), the composite z-score with Albumin (Bos taurus) is 0.5; in experiment [2], -0.307; in experiment [3] it was -0.228; in experiment [4], 0.86; in experiment [5], 0.177; in experiment [6], 0.54. Further, the composite z-score with Sam68 (KHDRBS1) was -0.168; in [7] it was -0.361; in [8] it was -0.34. Besides, in experiment [1], the composite Z-score was -0.59 (inactive).

For the compound `CCN(CC)c1ccc(N2CC=CC34O[C@@H]5/C=C\CCC(C)OC(=O)C5[C@H]3C(=O)N(CCO)[C@@H]4C2=O)cc1` (stereo not given in full), the composite z-score is -0.694 with Albumin (Bos taurus); -0.152 in experiment [2]; -0.132 in experiment [3]; 0.818 in experiment [4]; 1.87 in experiment [5]; 0.711 in experiment [6]. Moreover, the values for the composite z-score (in the experiment on Sam68 (KHDRBS1); in [7]; in [8]) were 0.153, -1.01 and -0.242, respectively. The composite Z-score in experiment [1] is 0.736 (inactive).

Turning to `COCCOC(=O)N1C(=O)[C@@]2(c3cc(C#CC4(O)CCCCCC4)ccc31)[C@H](c1ccccc1OCCO)N1[C@H](c3ccccc3)[C@H](c3ccccc3)OC(=O)[C@H]1[C@@H]2C(N)=O`, the composite z-score was -0.205 with Albumin (Bos taurus); 0.0282 in experiment [2]; -0.0942 in experiment [3]; 0.378 in experiment [4]; 0.994 in experiment [5]; -0.394 in experiment [6]. The composite z-score came to 1.31 in the experiment on Sam68 (KHDRBS1), 0.476 in experiment [7] and 1.15 in experiment [8]. Besides, the composite Z-score in experiment [1] was -0.02 (inactive).

As to `C=CCOC(=O)[C@@H]1[C@H]2C(=O)O[C@H](c3ccccc3)[C@H](c3ccccc3)N2[C@H](c2ccc(OCCOC(=O)[C@H]3C[C@H]4C(=O)N[C@@H](CCCC[N+](C)(C)C)C(=O)N4[C@H]3c3ccc(O)cc3)cc2)[C@@]12C(=O)Nc1ccc(I)cc12`, the composite z-score with Albumin (Bos taurus) was -0.914; in [2], 0.147; in experiment [3] it was -0.0843; in experiment [4] it was 0.534; in experiment [5], 2.74; in experiment [6], 0.577. Further, the composite z-score in the experiment with Sam68 (KHDRBS1) was 1.3; in [7], 1.16; in [8], 1.19. Besides, in experiment [1], the composite Z-score is 4.1 (inactive).

`COc1ccc([Si](C)(C)[C@H]2[C@H](CCn3cc([C@H](O)c4ccccc4)nn3)O[C@@]3(C(=O)N(Cc4cccc(N5C(=O)c6cccc7cccc5c67)c4)c4ccccc43)[C@@H]2C)cc1`: the composite z-score is 0.145 in the experiment with Albumin (Bos taurus); -0.185 in [2]; -0.159 in experiment [3]; 0.339 in [4]; 0.501 in experiment [5]; -0.0631 in experiment [6]. Moreover, the composite z-score was 0.258 with Sam68 (KHDRBS1), -1.54 in experiment [7] and -0.24 in experiment [8]. Further, the composite Z-score in experiment [1] is 0.674 (inactive).

Take `COC(=O)C[C@H]1O[C@]2(C(=O)N(C)c3ccccc32)[C@@H](C)[C@@H]1[Si](C)(C)c1ccc(C)cc1`: the composite z-score in the experiment with Albumin (Bos taurus) was 0.683; in [2], -0.113; in experiment [3] it was -0.117; in experiment [4], 0.0614; in experiment [5], 0.311; in experiment [6] it was 0.218. Also, the composite z-score stood at 1.16 in the experiment with Sam68 (KHDRBS1), 0.0565 in [7] and 0.379 in [8]. Also, the composite Z-score in [1] is 0.397 (inactive).

With `COCCCNC(=O)[C@]1(Cc2ccccc2CN=[N+]=[N-])N=C(c2ccc(OCCCO)cc2)O[C@@H]1c1ccccc1`, the composite z-score in the experiment with Albumin (Bos taurus) was 0.867; in experiment [2] it was 0.289; in experiment [3], -0.0633; in [4], 0.548; in [5] it was 1.91; in experiment [6] it was 0.785. The values for the composite z-score (with Sam68 (KHDRBS1); in experiment [7]; in [8]) were 0.997, -0.474 and 1, respectively. Moreover, the composite Z-score in [1] was -0.337 (inactive).

With `CC(C)(C)OC(=O)CC[C@]1(C(=O)NCCN2CCOCC2)N=C(c2ccc(OCCCO)cc2)O[C@H]1c1ccccc1N=[N+]=[N-]`, the composite z-score with Albumin (Bos taurus) worked out at 0.942; in [2], 0.286; in experiment [3], 0.0684; in experiment [4], 0.82; in experiment [5], 3.05; in experiment [6], 1.22. Also, the composite z-score with Sam68 (KHDRBS1) stood at 1.31; in experiment [7], 0.186; in [8], 0.373. Also, in [1], the composite Z-score is 0.489 (inactive).

As for `COC(=O)[C@@]1(Cc2ccc(OC)cc2)[C@H]2c3cc(C(=O)N4CCCC4)n(CCc4cc5ccccc5[nH]4)c3C[C@H]2CN1C(=O)c1ccccc1`, the composite z-score in the experiment with Albumin (Bos taurus) came to 1.01; in experiment [2], 0.353; in experiment [3] it was 0.213; in [4], 0.587; in experiment [5], 3.04; in experiment [6] it was 0.816. Moreover, the composite z-score is 1.31 in the experiment on Sam68 (KHDRBS1), -0.65 in experiment [7] and 1.13 in [8]. Further, the composite Z-score in [1] was 1.33 (inactive).

`COCCOC(=O)N1C(=O)[C@@]2(c3ccccc31)[C@H](c1ccc(OCCO)cc1)N1[C@H](c3ccccc3)[C@H](c3ccccc3)OC(=O)[C@H]1[C@@H]2C(=O)Nc1nc2ccccc2s1`: the composite z-score in the experiment with Albumin (Bos taurus) was 0.903; in [2], -0.0059; in experiment [3] it was -0.0089; in experiment [4] it was 0.55; in experiment [5], 2.74; in [6] it was 0.676. The composite z-score came out at 1.3 in the experiment with Sam68 (KHDRBS1), 0.232 in [7] and 1.17 in experiment [8]. The composite Z-score in experiment [1] is 0.171 (inactive).

Take `COC(=O)[C@@]1(Cc2ccc(F)cc2)[C@H]2c3cc(C(=O)N4CCCC4)n(CCF)c3C[C@H]2CN1C(=O)c1ccccc1`: the composite z-score in the experiment with Albumin (Bos taurus) turned out to be 1.09; in experiment [2], 1.82; in [3], 0.948; in experiment [4] it was 0.811; in [5], 3.46; in experiment [6] it was 0.829. Moreover, the values for the composite z-score (in the experiment with Sam68 (KHDRBS1); in [7]; in experiment [8]) were 0.37, 0.294 and 0.857, respectively. For the same compound, the composite Z-score in experiment [1] was 0.803 (inactive).

As for `O=C(N1CCCCC1)[C@@]1(Cc2ccccc2)COC(c2ccc(OCCCO)cc2)=N1`, the composite z-score was 0.874 with Albumin (Bos taurus); 0.501 in experiment [2]; 0.313 in [3]; 0.714 in experiment [4]; 2.44 in [5]; 0.409 in [6]. For the same compound, the composite z-score in the experiment with Sam68 (KHDRBS1) is 1.33; in experiment [7], -0.729; in experiment [8], 0.892. Also, the composite Z-score in experiment [1] was 0.986 (inactive).
